Assay [1] can be described thus: resazurin metabolic signal in HepG2 cells – cell-based, resazurin fluorescence, 24 h, PK04 Diversity Set, profiling panel (AID 1172). Further: test concentration not given here. Conditions: HepG2 viability, higher = more signal.
Assay [2] can be described thus: budding yeast growth changes without added modifier – OD600, strain BY4716, 24 h, basal condition, primary screen (AID 1173). Conditions: S. cerevisiae BY4716 growth, OD600, 24 h; higher = more signal, called active from +8 up or from −8 down.
Assay [3] is described as follows: viability profiling in MM1S myeloma cells – cell-based, resazurin fluorescence, basal, 24 h, PK04 Diversity Set, profiling panel (AID 1174).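 Further: MM1S multiple myeloma cell line; test concentration not given here.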 The note with it: higher = more signal, called active from +8 up or from −8 down. In general terms: Alamar Blue is a resazurin reagent that responds to reducing activity.
For assay [4], the target named is Dihydroorotate dehydrogenase (quinone), mitochondrial (Plasmodium falciparum (isolate 3D7)) (UniProt Q08210). In words: inhibition of P. falciparum DHODH – biochemical, C-terminal His tag, absorbance 600 nm, primary screen (AID 1175).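 Further: recombinant parasite enzyme with a five histidine tag at its C terminus; test concentration not given here.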 The note with it: PfDHODH enzyme, DCIP absorbance 600 nm; higher = more signal, called active from +8 up or from −8 down.
Sequence of Dihydroorotate dehydrogenase (quinone), mitochondrial (Plasmodium falciparum (isolate 3D7)) (Q08210 whole entry, looked up): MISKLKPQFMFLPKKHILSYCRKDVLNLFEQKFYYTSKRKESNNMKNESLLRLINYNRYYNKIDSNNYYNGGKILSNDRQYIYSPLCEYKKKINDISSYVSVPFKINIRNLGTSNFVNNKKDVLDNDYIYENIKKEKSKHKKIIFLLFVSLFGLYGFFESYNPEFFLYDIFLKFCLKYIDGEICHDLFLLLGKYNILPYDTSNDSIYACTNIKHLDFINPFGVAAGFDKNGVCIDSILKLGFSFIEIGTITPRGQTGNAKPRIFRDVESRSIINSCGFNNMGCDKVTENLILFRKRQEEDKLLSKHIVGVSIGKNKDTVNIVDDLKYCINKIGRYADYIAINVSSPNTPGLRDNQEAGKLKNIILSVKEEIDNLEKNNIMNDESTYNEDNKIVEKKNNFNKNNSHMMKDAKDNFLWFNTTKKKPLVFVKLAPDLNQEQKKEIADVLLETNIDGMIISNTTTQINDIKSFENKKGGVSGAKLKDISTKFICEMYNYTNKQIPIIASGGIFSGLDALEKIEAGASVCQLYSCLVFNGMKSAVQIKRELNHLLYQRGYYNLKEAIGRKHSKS
The nature of assay [5]: inhibition of PAO1 biofilm formation – strain PAO1, LB-PBS medium, absorbance 600 nm, primary screen (AID 1176). Further: test concentration not given here. The note with it: P. aeruginosa PAO1 growth/biofilm, A600, 12 h; higher = more signal.
Assay [6] can be described thus: growth modulation of vineyard yeast isolate – strain RM11-1a, OD600, basal, 24 h, primary screen (AID 1177).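 Further: cultures grown under basal conditions with no added stressor; test concentration not given here.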 The note with it: S. cerevisiae RM11-1a growth, OD600, 24 h; higher = more signal, called active from +8 up or from −8 down.
Assay [7] can be described thus: growth of efflux-deficient E. coli DRC39 – strain DRC39, OD650, 24 h, E. coli filamentation inducers, primary screen (AID 1178).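 Further: growth measured as culture turbidity by optical density at 650 nm; test concentration not given here.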 Conditions: E. coli DRC39 acrAB, higher = more signal, called active from +8 up or from −8 down.
Assay [8] is described as follows: growth of efflux-deficient E. coli DRC39 – strain DRC39, OD650, 48 h, E. coli filamentation inducers, primary screen (AID 1179).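 Further: screen aims at cell division blockers that make cells filament.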 Conditions: E. coli DRC39 delta-acrAB growth, higher = more signal, called active from +8 up or from −8 down.
A short description of assay [9]: viability profiling in RPMI8226 myeloma cells – cell-based, resazurin fluorescence, basal, 24 h, PK04 Diversity Set, profiling panel (AID 1180).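 Further: RPMI8826 multiple myeloma cell line at 5000 cells per well; test concentration not given here.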 Conditions: higher = more signal.
Assay [10] addresses E3 ubiquitin-protein ligase XIAP (Homo sapiens) (UniProt P98170). In words: small molecules binding XIAP protein – biophysical, small-molecule microarray, fluorescence 635 nm, primary screen (AID 1181).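 Further: score merges 667 nm emission and signal to noise over triplicate slides.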 The note with it: higher = more signal.

Activity calls are given as the source filed them. Unless noted, how the calls were made is not given here.

Sequence of E3 ubiquitin-protein ligase XIAP (Homo sapiens) (P98170 whole entry, looked up): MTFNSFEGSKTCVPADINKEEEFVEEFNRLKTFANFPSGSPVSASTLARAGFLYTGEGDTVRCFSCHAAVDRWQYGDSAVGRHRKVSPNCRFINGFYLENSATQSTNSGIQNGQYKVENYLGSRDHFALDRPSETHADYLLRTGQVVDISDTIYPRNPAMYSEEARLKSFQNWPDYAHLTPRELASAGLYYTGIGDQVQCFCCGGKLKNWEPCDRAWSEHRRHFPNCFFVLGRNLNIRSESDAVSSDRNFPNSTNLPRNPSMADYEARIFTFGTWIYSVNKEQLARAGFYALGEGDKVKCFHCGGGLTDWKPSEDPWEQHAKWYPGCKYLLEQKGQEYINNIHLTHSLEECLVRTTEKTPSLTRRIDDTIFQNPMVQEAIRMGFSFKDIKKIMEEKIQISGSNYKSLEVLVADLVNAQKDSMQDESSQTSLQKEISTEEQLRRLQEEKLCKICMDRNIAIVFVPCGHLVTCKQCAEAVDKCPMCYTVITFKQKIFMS

`COC(=O)[C@@]1(Cc2ccc(F)cc2)[C@H]2c3cc(C(=O)N4CCCC4)n(Cc4cc(C)n(C)n4)c3C[C@H]2CN1C(=O)c1ccccc1`: the z-score in assay [1] is -0.945; in [2] it was 0.603 (inactive); in assay [3], -0.642 (inactive); in assay [5], 0.964 (inactive); in assay [6], 0.279 (inactive); in [7], -0.375 (inactive). Further, the results for the z-score in assay [8] and in assay [9] were -0.459 (inactive) and -1.51, respectively. The composite z-score in assay [4] was -0.468 (inactive); in [10] it was 0.17.
Regarding `CCN(CC)c1ccc(N2CC=CC34O[C@@H]5/C=C\CCC(C)OC(=O)C5[C@H]3C(=O)N(C(CO)C(C)C)[C@@H]4C2=O)cc1` (stereo not given in full), the z-score in [1] is -0.364; in assay [2] it was 0.0948 (inactive); in [3], 0.509 (inactive); in [5], -0.525 (inactive); in [6] it was -0.185 (inactive); in assay [7], 0.496 (inactive). In addition, the z-score is 0.767 (inactive) in assay [8] and 0.259 in assay [9]. The composite z-score is -2.68 (inactive) in [4] and 0.0049 in assay [10].
With `CC(C)C(CO)N1C(=O)[C@@H]2[C@H]3C(=O)OCC=C[C@H]3OC23C=CCN(C(C)C)C(=O)[C@@H]13` (stereo not given in full), the z-score in assay [1] was 1.18; in [2] it was 0.55 (inactive); in assay [3], 0.713 (inactive); in [5], -0.565 (inactive); in assay [6], 0.73 (inactive); in assay [7] it was 0.074 (inactive). The z-score in assay [8] was -0.137 (inactive); in [9], 0.634. The composite z-score in [4] was 0.0658 (inactive); in assay [10], -0.0719.
With `CCCCC(O)C1C=CC2C(=O)N(c3ccccc3)C(=O)C2N1Nc1ccccc1F` (stereo not given), the z-score in assay [1] is -0.8; in [2], -0.42 (inactive); in assay [3], -0.459 (inactive); in assay [5], 1.14 (inactive); in assay [6], -0.182 (inactive); in [7], -0.221 (inactive). Also, the z-score in assay [8] is 0.128 (inactive); in assay [9] it was -0.786. Moreover, the composite z-score in assay [4] was -0.365 (inactive); in assay [10] it was 0.691.
On to `COCCOC(=O)N1C(=O)[C@@]2(c3cc(C#CCCO)ccc31)[C@H](c1ccc(OCCO)cc1)N1[C@H](c3ccccc3)[C@H](c3ccccc3)OC(=O)[C@H]1[C@@H]2C(=O)N1CCN(c2ncccn2)CC1`, for which the z-score was 0.235 in [1]; 1.37 (inactive) in [2]; 0.327 (inactive) in [3]; 1.27 (inactive) in [5]; 1.24 (inactive) in assay [6]; -0.448 (inactive) in assay [7]. Moreover, the z-score was -0.327 (inactive) in assay [8] and 0.52 in [9]. In addition, the composite z-score in assay [4] is -0.547 (inactive); in assay [10], -0.212.
For the molecule `COc1ccc([C@H]2OC[C@@H]3CC4(CC=CC4)C(=O)N32)cc1`, the z-score in assay [1] was -0.876; in assay [2] it was -0.897 (inactive); in assay [3], 0.305 (inactive); in [5], -0.0634 (inactive); in assay [6], 0.504 (inactive); in [7], -0.632 (inactive). The values for the z-score in [8] and in assay [9] were -0.688 (inactive) and 0.012, respectively. Besides, the composite z-score is -0.177 (inactive) in [4] and -0.0118 in assay [10].
Take `Cc1ccc(S[C@]2(C(=O)NC3CC3)CC(=O)N(C3Cc4ccccc4C3)[C@@H]2c2ccc(CO)cc2)cc1`: the z-score in [1] was -0.122; in assay [2], -0.612 (inactive); in assay [3], 0.0142 (inactive); in assay [5] it was 0.472 (inactive); in assay [6] it was -1.52 (inactive); in assay [7] it was 0.851 (inactive). The figures for the z-score in assay [8] and in assay [9] were 1.26 (inactive) and 0.0919, respectively. The composite z-score in [4] is -1.85 (inactive); in [10], -0.162.
Regarding `C=CC[C@]12N=C(c3ccc(OCCCO)cc3)O[C@H]1c1ccccc1N(Cc1ccccc1)C2=O`, the z-score in assay [1] was -0.882; in assay [2], 0.143 (inactive); in assay [3], -3.28 (inactive); in assay [5], 0.603 (inactive); in [6], 0.492 (inactive); in assay [7] it was -0.0819 (inactive). In addition, the z-score in assay [8] is 0.328 (inactive); in [9] it was -2.3. In addition, the composite z-score in assay [4] was 0.648 (inactive); in assay [10], -0.122.
On to `CCCC=C(CCC)[C@@H](NC(=O)Oc1ccc(F)cc1)c1ccc(C(=O)OC)cc1`, for which the z-score is 1.01 in [1]; 1.21 (inactive) in [2]; 0.0374 (inactive) in assay [3]; 0.535 (inactive) in [5]; 1.2 (inactive) in [6]; -0.0379 (inactive) in assay [7]. Moreover, the z-score is 0.0821 (inactive) in assay [8] and -1.94 in [9]. For the same molecule, the composite z-score was 0.58 (inactive) in [4] and 0.248 in [10].
On to `O=C1NC(=O)C2C1C=CC(C(O)Cc1ccccc1)N2Nc1ccc(Cl)cc1Cl` (stereo not given), for which the z-score in assay [1] is -0.985; in [2] it was -7.58 (inactive); in assay [3], -1.56 (inactive); in [5], 0.53 (inactive); in assay [6] it was 0.181 (inactive); in assay [7], -0.655 (inactive). Besides, the z-score in assay [8] was -0.603 (inactive); in assay [9] it was -1.04. In addition, the composite z-score in assay [4] is -0.276 (inactive); in assay [10], 0.13.
On to `C=CCOC(=O)[C@@H]1[C@H]2C(=O)O[C@H](c3ccccc3)[C@H](c3ccccc3)N2[C@H](c2ccc(OCCOC(=O)[C@@H]3C[C@@H]4C(=O)N[C@@H](Cc5ccccc5)C(=O)N4[C@@H]3c3ccc(O)cc3)cc2)[C@@]12C(=O)Nc1ccc(I)cc12`, for which the z-score in [1] is -0.437; in [2] it was 0.963 (inactive); in assay [3], 0.372 (inactive); in assay [5], 2.1 (inactive); in [6] it was 1.91 (inactive); in assay [7], -0.0033 (inactive). Besides, the z-score in assay [8] is -1.53 (inactive); in [9] it was 0.411. For the same molecule, the composite z-score is -0.0246 (inactive) in assay [4] and 0.104 in assay [10].
With `COc1ccc(COC2OC[C@]3(C)[C@H]4C5=C(CN3C(=O)OC(C)(C)C)[C@H](C)C(CO)C(CO)C5CC[C@@H]24)cc1` (stereo not given in full), the z-score in assay [1] was -0.987; in [2], 0.455 (inactive); in assay [3], -2.38 (inactive); in assay [5] it was 1.03 (inactive); in assay [6] it was 0.903 (inactive); in assay [7] it was -0.806 (inactive). Also, the z-score in assay [8] is -1.6 (inactive); in assay [9] it was -1.19. Besides, the composite z-score in assay [4] is -0.124 (inactive); in [10] it was -0.02.

The values are drawn from PubChem BioAssay.
